Entries with a potency or affinity are not part of this list. Active and inactive are the calls of the source. Unless noted, no rule for the calls is given here.
target: Calcium-dependent protein kinase 1 (Plasmodium falciparum (isolate 3D7)) (UniProt P62344); test: PfCDPK1 kinase inhibitors, biochemical, TCAMS library (AID 1159585; cut-off not given, nearly all actives have IC50 up to about 0.98 µM;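 also: inhibitors leave more ATP so luminescence rises with inhibition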); conditions: recombinant PfCDPK1, Kinase-Glo ATP depletion luminescence
Sequence (P62344 whole entry, looked up): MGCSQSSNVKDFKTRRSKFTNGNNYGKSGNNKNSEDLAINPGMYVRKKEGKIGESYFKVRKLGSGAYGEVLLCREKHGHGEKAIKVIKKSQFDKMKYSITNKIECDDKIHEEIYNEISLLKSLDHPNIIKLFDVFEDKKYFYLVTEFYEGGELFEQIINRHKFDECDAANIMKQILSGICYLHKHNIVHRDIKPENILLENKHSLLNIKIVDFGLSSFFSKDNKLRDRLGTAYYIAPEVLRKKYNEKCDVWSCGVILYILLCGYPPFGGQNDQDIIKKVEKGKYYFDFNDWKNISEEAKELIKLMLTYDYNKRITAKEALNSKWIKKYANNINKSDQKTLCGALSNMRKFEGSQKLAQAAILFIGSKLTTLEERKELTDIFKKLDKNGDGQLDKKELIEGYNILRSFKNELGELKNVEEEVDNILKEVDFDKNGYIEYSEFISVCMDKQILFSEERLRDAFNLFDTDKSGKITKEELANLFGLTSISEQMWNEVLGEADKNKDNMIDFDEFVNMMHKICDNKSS

outcome, inactive:
CCN(CCCN1CCCCC1)c1cc(C)nc(Nc2cc(Cl)ccc2C)n1
O=C(Nc1ccc(Cl)cn1)c1sc2ccccc2c1O
Nc1c(Cl)cc(C(O)CNCCCCCCOCCc2ccc(CO)s2)cc1Cl (stereo not given)
COc1ccccc1C(C)NCC(=O)Nc1ccccc1Sc1ccccc1 (stereo not given)
COc1ccccc1/C=C/C(=O)N(C)C1CCN(CCCCCNC(=O)/C=C/c2ccc(Cl)c(Cl)c2)C1 (stereo not given)
CC(C)C[C@H](Nc1ccnc(NCC2CCCCC2)n1)C(=O)Nc1ccccc1
CC(=O)C=C1CC(=O)N(C[C@@H](O)[C@H]2O[C@@H]3OC(C)(C)O[C@@H]3[C@H]2O)c2ccccc2N1
Cc1noc(C)c1-c1cccc(CNCc2ccc(-c3cccc(-c4nc5ccccc5[nH]4)c3)cc2)c1
CCNc1cc(C(=O)N[C@@H](Cc2ccccc2)[C@H](O)CNC(CC)c2cccc(Cl)c2)cc(N2CCCC2=O)c1 (stereo not given in full)
CC(C)(C)NC(=O)C(c1ccc(F)cc1)N(C(=O)c1ccc(CN2CCOCC2)o1)c1ccc(C2CCCCC2)cc1 (stereo not given)
Cc1noc(C)c1-c1cccc(CNCc2ccc(-c3ccc(-c4nc5ccc(F)cc5[nH]4)cc3)cc2)c1
O=C1OC2(CCN(C(=O)c3ccc(-n4cnnn4)cc3)CC2)CN1Cc1ccc(Cl)c(Cl)c1
CC(C)(C)C1CCC(C(=O)c2ccc3ccccc3c2O)CC1 (stereo not given)
CCN(CC)CCN(Cc1ccc(-c2ccc(C(F)(F)F)cc2)cc1)C(=O)Cn1c(CCc2cccc(F)c2F)cc(=O)c(C)c1C
O=C(CCc1cccnc1)Nc1cccc(-c2ccc(-c3nc4ccc(C(F)(F)F)cc4[nH]3)s2)c1
CCCNC(=O)Nc1ccc(N(C)c2ccnc(NC3CC3)n2)cc1
NCCCNc1ccc(-c2ccc(NC(=O)Nc3cc(C(F)(F)F)ccc3F)cc2)cn1
Cc1cccc(CN2CCCN(Cc3cccc(C(=O)Nc4ccc(C(C)(C)C)cc4)c3)CC2)c1
CCn1ccc2c(N3CCCC3=O)cc(C(=O)N[C@@H](Cc3ccccc3)[C@H](O)CNC3CCCCC3)cc21
Cc1ccccc1C(=O)Nc1cccc(-c2nc3ncccn3c2C)c1
O=S(=O)(Nc1ccc(CCN2CCCCC2CCN2CCCC2)cc1)c1cccc2cccnc12 (stereo not given)
Cc1cccc2[nH]c(-c3ccc(-c4ccc(CN5CCOCC5)cc4)cc3)nc12
CC(CN1CCN(C)CC1)C(=O)Nc1cccc(-c2cccc(-c3nc4ccccc4[nH]3)c2)c1 (stereo not given)
NC(N)=NCCCN(Cc1ccccc1)c1ccccc1
OCCN1CCN(C(=S)Nc2ccccc2)CC1

target: Plasmodium falciparum protein kinase 6 (PK6, PF3D7_1337100) (UniProt Q8IDW1); test: PfPK6 kinase inhibitors, biochemical, TCAMS library (AID 1159586); conditions: recombinant PfPK6, Kinase-Glo ATP depletion luminescence
Sequence (Q8IDW1 1-305): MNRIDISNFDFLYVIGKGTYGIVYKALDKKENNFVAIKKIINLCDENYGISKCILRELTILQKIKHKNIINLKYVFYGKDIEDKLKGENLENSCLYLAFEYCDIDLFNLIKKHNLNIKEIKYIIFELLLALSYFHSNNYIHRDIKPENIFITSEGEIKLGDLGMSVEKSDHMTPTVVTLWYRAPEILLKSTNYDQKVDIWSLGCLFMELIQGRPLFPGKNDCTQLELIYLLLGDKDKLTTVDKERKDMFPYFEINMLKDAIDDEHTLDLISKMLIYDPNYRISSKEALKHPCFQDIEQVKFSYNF

outcome, inactive:
O=C(N[C@H]1CCN(Cc2ccc(OCCN3CCNCC3)c(Br)c2)C1)c1ccc(Cl)c(Cl)c1
CCOc1cc(C(=O)NC2CCN(Cc3ccccc3)CC2)ccc1-c1nc2ccc(Cl)cc2[nH]1
O=C(Nc1cccc(-c2ccc(-c3nc4ccccc4[nH]3)cc2)c1)c1cnn2cccnc12
Cc1cccc2[nH]c(-c3ccc(-c4ccc(NC(=O)Nc5cccc(C#N)c5)cc4)cc3)nc12
CCN1CCN(CCCCNc2c3ccccc3nc3ccccc23)CC1
CCc1c(C)nc(-n2nc(C)cc2NC(=O)CC(c2ccccc2)c2ccccc2)[nH]c1=O
Cc1cc(CN2C(=O)C(c3ccccc3)(c3ccccc3)N=C2N)c(C(F)(F)F)o1
CC(=O)Nc1ccc(CN2CCC(NC(=O)c3ccc(-c4cccc(Cl)c4)s3)CC2)cc1
COc1ccc2nccc(NN=Cc3ccccc3[N+](=O)[O-])c2c1
Cc1cc(C(=O)OCC(N)=O)c(C)n1-c1ccc(F)cc1
COc1ccc(Nc2nc(NN=Cc3ccc(-c4ccc([N+](=O)[O-])cc4)o3)nc(Nc3ccccc3)n2)cc1
COc1ccc2nccc([C@@H](O)CN3CCC(NC(=O)c4ccc(Cl)c(Cl)c4)CC3)c2c1
Cc1cccc2[nH]c(-c3ccc(-c4ccc(CN5CCN(CC6CCCN(C)C6)CC5)cc4)cc3)nc12 (stereo not given)
CCOc1ccc(OCCCON2C(N)=NC(N)=NC2(C)C)cc1
Cc1cccc(-n2nc(C)c3c2NC(=O)CC3C(=O)c2ccc(Cl)s2)c1 (stereo not given)
CCN(CCCN1CCCCC1)c1cc(C)nc(Nc2cc(Cl)ccc2C)n1
O=C(Nc1ccc(Cl)cn1)c1sc2ccccc2c1O
Nc1c(Cl)cc(C(O)CNCCCCCCOCCc2ccc(CO)s2)cc1Cl (stereo not given)
COc1ccccc1C(C)NCC(=O)Nc1ccccc1Sc1ccccc1 (stereo not given)
COc1ccccc1/C=C/C(=O)N(C)C1CCN(CCCCCNC(=O)/C=C/c2ccc(Cl)c(Cl)c2)C1 (stereo not given)
CC(C)C[C@H](Nc1ccnc(NCC2CCCCC2)n1)C(=O)Nc1ccccc1
CC(=O)C=C1CC(=O)N(C[C@@H](O)[C@H]2O[C@@H]3OC(C)(C)O[C@@H]3[C@H]2O)c2ccccc2N1
Cc1noc(C)c1-c1cccc(CNCc2ccc(-c3cccc(-c4nc5ccccc5[nH]4)c3)cc2)c1
CCNc1cc(C(=O)N[C@@H](Cc2ccccc2)[C@H](O)CNC(CC)c2cccc(Cl)c2)cc(N2CCCC2=O)c1 (stereo not given in full)
CC(C)(C)NC(=O)C(c1ccc(F)cc1)N(C(=O)c1ccc(CN2CCOCC2)o1)c1ccc(C2CCCCC2)cc1 (stereo not given)
Cc1noc(C)c1-c1cccc(CNCc2ccc(-c3ccc(-c4nc5ccc(F)cc5[nH]4)cc3)cc2)c1
O=C1OC2(CCN(C(=O)c3ccc(-n4cnnn4)cc3)CC2)CN1Cc1ccc(Cl)c(Cl)c1
CC(C)(C)C1CCC(C(=O)c2ccc3ccccc3c2O)CC1 (stereo not given)
CCN(CC)CCN(Cc1ccc(-c2ccc(C(F)(F)F)cc2)cc1)C(=O)Cn1c(CCc2cccc(F)c2F)cc(=O)c(C)c1C
O=C(CCc1cccnc1)Nc1cccc(-c2ccc(-c3nc4ccc(C(F)(F)F)cc4[nH]3)s2)c1
CCCNC(=O)Nc1ccc(N(C)c2ccnc(NC3CC3)n2)cc1
NCCCNc1ccc(-c2ccc(NC(=O)Nc3cc(C(F)(F)F)ccc3F)cc2)cn1
Cc1cccc(CN2CCCN(Cc3cccc(C(=O)Nc4ccc(C(C)(C)C)cc4)c3)CC2)c1
CCn1ccc2c(N3CCCC3=O)cc(C(=O)N[C@@H](Cc3ccccc3)[C@H](O)CNC3CCCCC3)cc21
Cc1ccccc1C(=O)Nc1cccc(-c2nc3ncccn3c2C)c1
O=S(=O)(Nc1ccc(CCN2CCCCC2CCN2CCCC2)cc1)c1cccc2cccnc12 (stereo not given)
Cc1cccc2[nH]c(-c3ccc(-c4ccc(CN5CCOCC5)cc4)cc3)nc12
CC(CN1CCN(C)CC1)C(=O)Nc1cccc(-c2cccc(-c3nc4ccccc4[nH]3)c2)c1 (stereo not given)
NC(N)=NCCCN(Cc1ccccc1)c1ccccc1
OCCN1CCN(C(=S)Nc2ccccc2)CC1

Source: PubChem BioAssay
